According to PubChem BioAssay AID2073 (Sanford-Burnham Center for Chemical Genomics, 2009):
In all, about 290,000 compounds went through this assay and about 570 (0.2%) were called active. Inconclusive results (about 1%) are left out. Cut-off read from the data, not from the text of the source: active = inhibition mostly above about 51% (no sharp cut-off); inconclusive = no clear call, values can overlap the other calls; inactive = mostly below about 53%. The sample as a whole holds a higher share of actives than the screen did.

Molecular target: Voltage-dependent N-type calcium channel subunit alpha-1B (Homo sapiens) (UniProt Q00975)
Experiment: disruptors of CaV2.2 binding to Mint1 – biochemical, HTRF (AID 2073)
Conditions: HTRF protein-protein interaction, Mint1-CaV2.2, at 20 µM, stronger effect = higher value
[1] = measured here: average of repeat tests

Chain of Voltage-dependent N-type calcium channel subunit alpha-1B (Homo sapiens) (Q00975 whole entry, looked up): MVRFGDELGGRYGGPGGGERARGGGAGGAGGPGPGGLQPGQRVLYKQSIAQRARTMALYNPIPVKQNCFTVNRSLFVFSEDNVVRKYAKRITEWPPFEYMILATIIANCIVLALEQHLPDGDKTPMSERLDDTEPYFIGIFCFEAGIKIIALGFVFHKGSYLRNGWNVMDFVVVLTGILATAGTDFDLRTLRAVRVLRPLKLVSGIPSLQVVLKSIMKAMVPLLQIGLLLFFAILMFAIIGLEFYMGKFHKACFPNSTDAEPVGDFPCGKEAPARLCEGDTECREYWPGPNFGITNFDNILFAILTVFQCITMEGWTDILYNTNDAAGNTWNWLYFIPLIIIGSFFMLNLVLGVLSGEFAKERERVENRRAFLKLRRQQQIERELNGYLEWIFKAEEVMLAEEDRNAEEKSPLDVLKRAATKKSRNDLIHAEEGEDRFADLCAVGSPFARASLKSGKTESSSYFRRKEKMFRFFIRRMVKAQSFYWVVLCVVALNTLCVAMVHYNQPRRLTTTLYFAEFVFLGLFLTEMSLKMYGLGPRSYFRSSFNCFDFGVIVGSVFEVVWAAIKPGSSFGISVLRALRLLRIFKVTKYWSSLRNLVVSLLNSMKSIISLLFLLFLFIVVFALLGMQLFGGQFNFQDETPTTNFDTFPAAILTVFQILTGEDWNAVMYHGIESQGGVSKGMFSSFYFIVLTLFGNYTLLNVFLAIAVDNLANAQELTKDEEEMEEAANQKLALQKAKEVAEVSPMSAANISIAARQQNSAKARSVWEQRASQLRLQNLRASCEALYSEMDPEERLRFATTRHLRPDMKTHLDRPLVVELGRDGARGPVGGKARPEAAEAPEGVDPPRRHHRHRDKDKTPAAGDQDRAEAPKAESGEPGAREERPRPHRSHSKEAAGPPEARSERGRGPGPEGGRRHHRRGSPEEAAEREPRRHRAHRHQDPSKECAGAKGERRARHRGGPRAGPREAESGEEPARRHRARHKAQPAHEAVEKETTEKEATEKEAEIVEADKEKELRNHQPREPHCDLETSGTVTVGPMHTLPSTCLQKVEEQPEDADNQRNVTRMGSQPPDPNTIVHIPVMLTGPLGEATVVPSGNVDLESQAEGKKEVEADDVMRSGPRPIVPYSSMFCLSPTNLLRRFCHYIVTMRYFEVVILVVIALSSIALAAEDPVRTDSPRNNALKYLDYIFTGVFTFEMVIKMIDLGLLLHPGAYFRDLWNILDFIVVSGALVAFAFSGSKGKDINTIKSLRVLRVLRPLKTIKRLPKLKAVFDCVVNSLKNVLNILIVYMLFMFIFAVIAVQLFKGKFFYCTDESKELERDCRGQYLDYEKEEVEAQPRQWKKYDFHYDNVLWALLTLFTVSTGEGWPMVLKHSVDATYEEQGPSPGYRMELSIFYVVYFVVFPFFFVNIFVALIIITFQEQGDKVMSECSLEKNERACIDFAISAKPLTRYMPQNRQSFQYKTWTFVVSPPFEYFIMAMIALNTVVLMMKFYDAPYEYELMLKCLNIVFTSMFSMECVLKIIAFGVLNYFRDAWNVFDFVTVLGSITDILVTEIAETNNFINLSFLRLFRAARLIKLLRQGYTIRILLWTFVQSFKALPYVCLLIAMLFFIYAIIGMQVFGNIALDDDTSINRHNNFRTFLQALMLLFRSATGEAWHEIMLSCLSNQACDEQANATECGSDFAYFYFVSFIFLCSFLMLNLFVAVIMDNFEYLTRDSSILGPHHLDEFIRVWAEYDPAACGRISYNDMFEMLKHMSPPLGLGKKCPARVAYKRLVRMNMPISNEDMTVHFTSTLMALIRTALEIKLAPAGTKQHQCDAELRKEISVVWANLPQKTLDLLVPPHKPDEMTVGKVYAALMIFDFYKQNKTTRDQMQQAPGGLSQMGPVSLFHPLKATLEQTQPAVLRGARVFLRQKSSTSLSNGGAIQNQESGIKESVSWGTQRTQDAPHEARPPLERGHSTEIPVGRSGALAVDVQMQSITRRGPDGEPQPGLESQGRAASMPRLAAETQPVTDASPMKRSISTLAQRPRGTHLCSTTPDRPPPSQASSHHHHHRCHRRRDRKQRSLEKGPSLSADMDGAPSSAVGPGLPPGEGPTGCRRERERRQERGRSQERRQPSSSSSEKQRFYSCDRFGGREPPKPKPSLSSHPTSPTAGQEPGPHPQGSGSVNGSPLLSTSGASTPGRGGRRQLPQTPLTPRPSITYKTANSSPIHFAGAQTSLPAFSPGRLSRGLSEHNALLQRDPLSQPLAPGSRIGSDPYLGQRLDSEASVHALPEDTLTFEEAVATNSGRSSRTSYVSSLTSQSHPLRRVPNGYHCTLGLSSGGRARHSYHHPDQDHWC

Structure (SMILES) | inhibition | inhibition [1]
Cc1ccc(-n2ncc3c2CCCC3NC(=O)CCc2c(C)noc2C)cc1C (stereo unspecified) | 16.6% (inactive) | 
CC1=Nc2nc(N3CCCCC3)c(C#N)c3c4c(nc(c23)N1)N(c1ccc(C(C)C)cc1)C(=O)C4 | 54.8% (active) | 
COc1ccc(OC)c(NC(=O)c2c(NC(=O)CCC(=O)O)sc3c2CCCCC3)c1 | 65.1% (active) | 
O=C(/C(=N/N=C/c1ccc(O)c(O)c1)c1ccccc1)c1ccccc1 | -21.8% (inactive) | 
O=S(=O)(c1ccc(F)cc1)N1CCN(c2ccc(-c3ccccc3)nn2)CC1 | 41.9% (inactive) | 
COc1ccc2c(Cl)c(C(=O)N/N=C3\CCCC(=O)C3)sc2c1 | 50.9% (active) | 
CCCOc1ccc(-c2cc(C(F)(F)F)c(C#N)c(SCC(=O)O)n2)cc1 | 35.3% (inactive) | 
N#Cc1c(Nc2ccccc2)c(/C=N/NCCO)c[nH]c1=O | -20.2% (inactive) | 
Cc1cc2ccccn2c1C(=O)c1ccc(NN)c([N+](=O)[O-])c1 | 9.5% (inactive) | 
CC(C)CC(=O)Nc1nnc(SCC(=O)NCc2ccc3c(c2)OCO3)s1 | 6% (inactive) | 
Cc1nc(C(C)N(C)Cc2nc(Cc3ccccc3F)no2)c(C)s1 (stereo unspecified) | -15.7% (inactive) | 
Cc1ccccc1OCC(=O)N/N=C/c1ccc([N+](=O)[O-])o1 | 6.4% (inactive) | 
CCOC(=O)c1c(-n2cnnn2)sc(C)c1C | -6.3% (inactive) | 
Cc1ccc(NC(=O)c2cc(N3C(=O)C=CC3=O)ccc2N2CCOCC2)cc1Cl | -7.4% (inactive) | 
COc1cc2c(cc1NC(=O)C(C)N1CCN(S(=O)(=O)c3ccc(C)c(C)c3)CC1)oc1ccccc12 (stereo unspecified) | 12.7% (inactive) | 
c1coc(C2=Nc3cccc4cccc(c34)N2)c1 | 54.2% (active) | 
CCc1ccc(CN2CCC(n3nccc3NC(=O)c3ccc4c(c3)OCO4)CC2)cc1 | 2.8% (inactive) | 
Cc1c(Cl)cccc1NS(=O)(=O)c1ccc2c(c1)C1C=CCC1C(c1ccc(C(=O)O)cc1)N2 (stereo unspecified) | 61% (inactive) | 29.1%
COc1ccc(NS(=O)(=O)c2cccc(-c3n[nH]c(=S)n3Cc3ccccc3)c2)cc1 | 3.7% (inactive) | 
Clc1ccccc1-c1nnc2sc(-c3ccc(Br)o3)nn12 | -3.6% (inactive) | 
Cc1cc(C(=O)COc2cccnc2[N+](=O)[O-])c(C)n1Cc1cccs1 | 34% (inactive) | 
CNC(=O)/C(C#N)=C/c1ccc(-c2ccc(OC)cc2[N+](=O)[O-])o1 | 11.4% (inactive) | 
Cc1ccc(N=CC=C2OC(C)(C)C(C)(C)O2)cc1 | 1.3% (inactive) | 

Structure (SMILES) | inhibition | inhibition [1]
Oc1c(Br)cc(C=Nc2ccc3nc(-c4ccccc4)[nH]c3c2)c(O)c1Br | 83.1% (active) | 
CCCOc1ccc(/C=C2\SC(N)=NC2=O)cc1OC | -3% (inactive) | 
CCn1ncc(C2=NOC(C(=O)N3CCC(C(N)=O)CC3)C2)c1C (stereo unspecified) | 2.8% (inactive) | 
CCc1nnc(NS(=O)(=O)c2ccc(NCc3cc(Br)ccc3O)cc2)s1 | -6.2% (inactive) | 
O=C(O/N=C(\c1ccccc1)c1ccncc1)c1ccccc1F | -7.6% (inactive) | 
O=C(/C=C/c1ccc(Br)o1)NCc1ccccc1 | 76.8% (inactive) | 13.4%
C=CCN1C(=O)N/C(=C/c2ccc(N3CCOCC3)o2)C1=O | 55.4% (inactive) | 7.9%
Cc1ccc(Cl)cc1N1CCN(C(=O)Cn2ncn3cccc3c2=O)CC1 | -1.5% (inactive) | 
CC(C)(C)c1ccc(OCc2ccc(C(=O)N/N=C/c3ccc(O)c(O)c3)cc2)cc1 | 57.4% (active) | 
O=C(Nc1ccc(S(=O)(=O)Nc2nccs2)cc1)c1ccc(N2C(=O)c3ccccc3C2=O)cc1 | 58.8% (active) | 
CC(C)n1c(=S)[nH]c2c1c(=O)[nH]c(=O)n2C | -95.1% (inactive) | 
O=C1c2cccc3c(N4CCCCC4)ccc(c23)C(=O)N1CCO | 24.6% (inactive) | 
COc1ccc(/C=C(\NC(=O)/C=C/c2ccco2)C(=O)NCCc2nc3ccccc3[nH]2)cc1 | 52.5% (active) | 
Cc1cc(C(=O)COC(=O)Cn2c(C(F)(F)F)nc3ccccc32)c(C)n1Cc1ccco1 | 1.6% (inactive) | 
Cc1ccc(NC(=S)Nc2cccc3cnccc23)cc1 | 21.8% (inactive) | 
CCOC(=O)c1[nH]c2ccccc2c1CCCN1C(=O)c2ccccc2C1=O | -6.7% (inactive) | 
Cc1ccc(C(=O)NCCSc2ccccc2)cc1S(=O)(=O)Nc1ccccc1 | -1.8% (inactive) | 
COc1ccc(CCNCC(=O)Nc2c(C)cc(C)cc2C)cc1OC | -6.8% (inactive) | 
CNC(=S)N1CCN=C1Nc1nc(C)cc(C)n1 | 3.5% (inactive) | 
Cc1[nH]n(-c2ccccc2)c(=S)c1C=Nc1ccc([N+](=O)[O-])cc1 | 67% (active) | 
CCNC(=O)COC(=O)c1ccc(-n2nc(C)cc2C)cc1 | 5.8% (inactive) | 
COc1ccc(CNC(=O)Cc2cn(C)c3ccccc23)c(OC)c1 | 5.9% (inactive) | 
OCCN(CCO)c1ncnc2c1sc1nc(N3CCOCC3)c3c(c12)CCCC3 | 16.9% (inactive) | 

Structure (SMILES) | inhibition | inhibition [1]
COc1ccc(C(=O)N2CCCC(CO)(Cc3ccccc3C)C2)o1 (stereo unspecified) | 2.1% (inactive) | 
O=C1C(Cl)=C(NC(=O)c2ccccc2)C(=O)C(Cl)=C1NC(=O)c1ccccc1 | 81.8% (active) | 
c1coc(CN=C2NC(=NCc3ccco3)c3ccccc32)c1 | 18.7% (inactive) | 
O=C(COc1ccccc1Cl)Nc1ccc(CN2CCOCC2)cc1 | -4.3% (inactive) | 
O=C1CNC(=O)/C1=C/c1ccccc1 | 7.3% (inactive) | 
N=C1C(c2nc3ccccc3s2)=C(O)CN1NC(=O)c1ccccc1[N+](=O)[O-] | 14.9% (inactive) | 
Cn1cccc1C(C#N)(CC#N)c1cccc(F)c1C#N (stereo unspecified) | 14.3% (inactive) | 
Cc1cc(=O)[nH]c(Nc2cccc(C(F)(F)F)c2)n1 | -2.3% (inactive) | 
O=C(CSc1nnc(SCc2ccccc2)s1)N/N=C/C=C\c1ccco1 | 79.7% (inactive) | 18.4%
O=C(OCc1cc(=O)n2c(n1)sc1ccccc12)c1ccc(O)cc1 | 30.3% (inactive) | 
Cc1c(NC(=O)CN2CCN(c3ccc([N+](=O)[O-])cc3)CC2)c(=O)n(-c2ccccc2)n1C | 1.5% (inactive) | 
CC(=O)N1CCN(C(=O)c2ccc3c(c2)OCCO3)CC1 | 16.6% (inactive) | 
COc1ccc(/C=C/c2ccc3c(Br)ccc(O)c3n2)cc1 | 32.5% (inactive) | 
CC(=O)c1cccc(Nc2nc(-c3ccccc3)cs2)c1 | 0.5% (inactive) | 
Cc1cc(NC(=O)OC2CCCCC2)ccc1[N+](=O)[O-] | -7.7% (inactive) | 
COc1ccc(Cn2c3nc4ccccc4nc3c3c(=O)n(Cc4ccco4)c(C)nc32)cc1 | 18.4% (inactive) | 
COc1ccc(S(=O)(=O)N(C)C2CCS(=O)(=O)C2)cc1OC (stereo unspecified) | 4.6% (inactive) | 
CCN1C(=O)/C(=C/C=C2/Sc3ccc4ccccc4c3N2CCO)SC1=S | 74.6% (active) | 
CCOC(=O)c1cc2c(=O)n3ccccc3nc2n(Cc2ccco2)c1=NC(=O)c1ccc(OC)cc1OC | 66.1% (active) | 
Nc1c(Cl)ncnc1N/N=C/c1ccncc1 | -9.8% (inactive) | 
COc1ccc(NC(=O)C2=C(C)NC(=O)NC2c2ccccc2[N+](=O)[O-])cc1 (stereo unspecified) | -2.6% (inactive) | 
COc1ccc2[nH]c(=O)c(CN(Cc3nnnn3Cc3ccco3)C3CCCCC3)cc2c1 | 1.1% (inactive) | 
CSc1nc(C)cc(-n2cc(F)c(=O)[nH]c2=O)n1 | -1.3% (inactive) | 

Structure (SMILES) | inhibition | inhibition [1]
O=C(NCCCN1CCOCC1)c1sc2cc(F)ccc2c1Cl | -0.7% (inactive) | 
CCCNC(=O)CSc1nccn1Cc1ccco1 | -17.8% (inactive) | 
Cc1ccc(-c2[nH]c(-c3ccc(C(=O)O)cc3)nc2-c2ccccc2)cc1 | 47.8% (inactive) | 
O=C(NCCCN1CCOCC1)c1sc2cc([N+](=O)[O-])ccc2c1Cl | 67.7% (active) | 
COc1cc(C2Nc3cccc4cccc(c34)N2)cc(OC)c1OC(C)=O | 77.3% (active) | 
COCCn1c(SCC(=O)Nc2ccc(F)cc2)nc2ccccc2c1=O | 6.9% (inactive) | 
O=C(N/N=C/c1ccc([N+](=O)[O-])o1)c1cc(-c2ccc(-c3ccccc3)cc2)nc2ccccc12 | 59.1% (active) | 
O=[N+]([O-])c1ccc(Nc2nc(NCCO)nc(N3CCCC3)n2)cc1 | 5.1% (inactive) | 
Cc1ccc(-n2ncc3c2CCCC3NC(=O)CCn2ccnc2C)cc1C (stereo unspecified) | -3.7% (inactive) | 
CC1=CC(=O)c2ccccc2C1=O | -11.2% (inactive) | 
O=C(c1cccs1)N1CCN=C1SCc1cccnc1 | -1.3% (inactive) | 
COCCSc1nnc(NC(=O)c2ccc3c(c2)OCO3)s1 | 3.7% (inactive) | 
CCc1ccc(OCC(=O)NC(NC(=S)Nc2ccccc2C)C(Cl)(Cl)Cl)cc1 (stereo unspecified) | -12.1% (inactive) | 
CCCN1C2=NCCN2c2ccccc21 | 2.5% (inactive) | 
CC(C)CCN1C(Nc2ccccc2)=NC[C@@H]1C | 2.7% (inactive) | 
CCOC(=O)CSc1nnc(-c2cccnc2)n1C | 0.8% (inactive) | 
COC(=O)C1=C(N)Oc2c(oc(CO)cc2=O)C1c1ccccc1F (stereo unspecified) | 0.2% (inactive) | 
CCC1(C)Cc2nc3sc(C(=O)O)c(N)c3cc2CO1 (stereo unspecified) | 23.8% (inactive) | 
CCOc1ccccc1-c1c2cc(O)c(=O)cc-2oc2cc(O)c(O)cc12 | 24.8% (inactive) | 
O=C(/C=C/c1ccccc1)Nc1nc(-c2ccncc2)cs1 | 54.1% (active) | 
CC1(C)Cc2nc3sc(C(=O)NCCCO)c(N)c3cc2CS1 | 30.6% (inactive) | 
Nc1c(C(=O)N/N=C/c2ccccc2Cl)oc2nc(-c3ccccc3)cc(-c3ccco3)c12 | 45.6% (inactive) | 
O=C(CCCn1c(=S)[nH]c2ccccc2c1=O)NC1CCCC1 | -32.5% (inactive) | 
